The values below come from PubChem BioAssay AID1240 (Sanford-Burnham Center for Chemical Genomics, 2008).

Out of some 50,000 compounds screened, about 800 (1.6%) showed an effect of 50% or more. The list comes from a sample in which strong results are over-represented; it also holds similar structures and randomly drawn compounds.

Chain of Bcl-2-like protein 10 (Homo sapiens) (Q9HD36 whole entry, looked up): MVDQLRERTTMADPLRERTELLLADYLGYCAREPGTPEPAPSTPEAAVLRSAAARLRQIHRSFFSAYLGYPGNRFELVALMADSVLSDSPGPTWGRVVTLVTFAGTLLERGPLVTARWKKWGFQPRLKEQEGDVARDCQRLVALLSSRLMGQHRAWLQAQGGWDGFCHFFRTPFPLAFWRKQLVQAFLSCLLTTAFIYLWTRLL

This assay has as its target Bcl-2-like protein 10 (Homo sapiens) (UniProt Q9HD36). As to the kind of experiment: Phenotype converters, Bcl-B/TR3 peptide binding displacement, primary biochemical FP (AID 1240).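 Note: 0% = Bcl-B with tracer peptide and DMSO and 100% = tracer peptide lacking Bcl-B.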 As to conditions: GST-Bcl-B / FITC-TR3 peptide fluorescence polarization; stronger effect = higher value; compound at 3.75 mg/L.
In the case of `Cc1cc(OCCN2CCCC2)ccc1Cl`, the displacement is -2.8%.

Turning to `COC(=O)c1ccc(C(=O)OC)c(NC(=O)COc2cccc(Cl)c2)c1`, the displacement came out at 1.2%. For `Cc1ccc(SCCNC(=O)CN(c2ccc(C)cc2)S(C)(=O)=O)cc1` the value was -13.4%; for `CCOc1ccc(NC(=O)CC2S/C(=N\N=C(/C)c3cccc(NC(C)=O)c3)NC2=O)cc1` (centres undefined), -11%. Under `O=C(NNC(=O)c1cccc(Cl)c1)c1cccc(F)c1` stands -4.7%; under `CCOC(=O)C1=C(C)N=c2s/c(=C\c3ccc(N4CCOCC4)o3)c(=O)n2C1c1ccc(SC)cc1` (centres undefined), -55.4%. On to `CCCCOP(=O)(OCCCC)C(Nc1ccccc1)c1ccc(OC)cc1` (centres undefined), for which the displacement was 52.1%. For `COc1ccccc1N1C(=O)C2C(C1=O)C1C=CC2C12CC2` (centres undefined) the value was 15.1%; for `O=C(N/N=C/c1ccc(Cl)c(Cl)c1)C1CC(=O)N(c2ccccc2)C1` (centres undefined), -9.3%. Turning to `Cc1ccc(NC(=S)NC(=O)c2ccccc2)cc1Br`, the displacement came to 9%.

In the case of `COc1ccc(CSc2nc3ccccc3n2C)cc1F`, the displacement was determined as -9.9%. Turning to `CN1CCO/C1=C(C#N)\C=C1/C(=O)N(c2c(Cl)cccc2Cl)c2ccccc21`, the displacement was determined as 67.6%. With `CCOc1cc(/C=C2\SC(=S)N(CCOC)C2=O)ccc1O`, the displacement was 89.2%. Under `CCOc1ccc(C(=O)Nc2ccc(O)c(-c3nc4ccccc4s3)c2)cc1Cl` stands 6.3%; under `COc1ccc2nc(Nc3nc(C)cc(-c4ccccc4)n3)nc(C)c2c1`, -14.2%; under `Cc1cc(NC(=O)CCN2C(=O)/C(=C\c3cccs3)SC2=S)no1`, 90.4%. For `O=C(CCCN1C(=O)/C(=C\c2cccs2)SC1=S)Nc1ccccc1O` the value was 10.6%; for `COCCOC(=O)c1ccc(NC(=O)c2ccccc2CCc2ccccc2)cc1`, 7.1%; for `Cc1cc(/C=C2\C(=O)NC(=S)N(c3ccc(Cl)cc3)C2=O)c(C)n1C`, 29.5%. Under `O=C(Nc1ccccc1)Nc1nnc(Cc2cccc(Br)c2)s1` stands 1.9%; under `O=[N+]([O-])c1cccc2c1NC(c1ccc(Cl)cc1)C1CC=CC21` (centres undefined), 7.5%; under `COc1ccc(Br)cc1/C=C/C(=O)N1CCN(c2ccc([N+](=O)[O-])cc2)CC1`, 12.3%. `COC1C(C)=CC(=O)N1Cc1ccccc1` (centres undefined): the displacement is 4.4%. Regarding `CCOC(=O)C1=C(C)N=c2s/c(=C\c3ccc(OC)c(OC)c3OC)c(=O)n2C1c1ccc(Cl)cc1` (centres undefined), the displacement was 152%. Regarding `CN(C)c1ccc(C=Nn2cnnc2)cc1`, the displacement is -7.2%. Under `CSc1nc(-c2ccccc2)nc2[nH]c(-c3ccccc3)cc(=O)c12` stands 44.4%; under `O=C(Cc1ccc(Cl)cc1)NNC(=O)C1CCCO1` (centres undefined), 2.5%; under `O=C(N/N=C/c1cc(Cl)ccc1OCc1c(F)cccc1Cl)c1cccnc1`, -2%. For `CC1CCN(Cc2c(O)ccc3c4c(c(=O)oc23)CCC4)CC1` the value was 12.8%.
